The results in this text go back to ChEMBL document CHEMBL2218924, “A broad activity screen in support of a chemogenomic map for kinase signalling research and drug discovery” (Biochem J, 2013).

For test [1], the target named is T1, Ephrin type-B receptor 1 (Homo sapiens) (UniProt P54762).
T1 sequence (whole entry): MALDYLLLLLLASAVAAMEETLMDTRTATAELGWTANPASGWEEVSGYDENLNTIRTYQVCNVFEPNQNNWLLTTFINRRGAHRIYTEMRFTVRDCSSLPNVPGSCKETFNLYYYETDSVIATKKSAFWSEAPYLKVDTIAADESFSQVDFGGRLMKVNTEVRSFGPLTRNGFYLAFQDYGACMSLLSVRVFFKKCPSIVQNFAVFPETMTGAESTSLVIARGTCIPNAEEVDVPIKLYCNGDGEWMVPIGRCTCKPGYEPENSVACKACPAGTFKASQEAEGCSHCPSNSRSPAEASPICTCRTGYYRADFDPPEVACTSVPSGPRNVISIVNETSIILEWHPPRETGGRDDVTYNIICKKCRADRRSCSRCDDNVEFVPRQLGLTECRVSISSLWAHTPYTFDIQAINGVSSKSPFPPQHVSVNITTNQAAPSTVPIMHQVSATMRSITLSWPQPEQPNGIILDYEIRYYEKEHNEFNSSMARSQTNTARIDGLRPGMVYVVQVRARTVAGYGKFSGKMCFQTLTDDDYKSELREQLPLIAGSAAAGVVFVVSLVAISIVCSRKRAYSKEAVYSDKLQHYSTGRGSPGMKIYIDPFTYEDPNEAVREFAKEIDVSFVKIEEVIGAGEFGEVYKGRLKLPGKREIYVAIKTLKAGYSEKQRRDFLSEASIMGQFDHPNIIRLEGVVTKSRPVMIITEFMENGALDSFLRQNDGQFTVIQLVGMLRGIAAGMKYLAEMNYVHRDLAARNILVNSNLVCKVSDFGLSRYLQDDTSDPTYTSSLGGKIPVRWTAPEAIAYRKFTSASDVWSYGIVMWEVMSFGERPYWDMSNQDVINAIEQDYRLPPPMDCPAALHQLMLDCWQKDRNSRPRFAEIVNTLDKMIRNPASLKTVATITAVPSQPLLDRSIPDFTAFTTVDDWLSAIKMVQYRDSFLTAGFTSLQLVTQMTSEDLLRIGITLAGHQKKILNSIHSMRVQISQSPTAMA
The note with it: at 10 µM.

In test [2] the target is T2, Ephrin type-B receptor 2 (Homo sapiens) (UniProt P29323).
T2 sequence (whole entry): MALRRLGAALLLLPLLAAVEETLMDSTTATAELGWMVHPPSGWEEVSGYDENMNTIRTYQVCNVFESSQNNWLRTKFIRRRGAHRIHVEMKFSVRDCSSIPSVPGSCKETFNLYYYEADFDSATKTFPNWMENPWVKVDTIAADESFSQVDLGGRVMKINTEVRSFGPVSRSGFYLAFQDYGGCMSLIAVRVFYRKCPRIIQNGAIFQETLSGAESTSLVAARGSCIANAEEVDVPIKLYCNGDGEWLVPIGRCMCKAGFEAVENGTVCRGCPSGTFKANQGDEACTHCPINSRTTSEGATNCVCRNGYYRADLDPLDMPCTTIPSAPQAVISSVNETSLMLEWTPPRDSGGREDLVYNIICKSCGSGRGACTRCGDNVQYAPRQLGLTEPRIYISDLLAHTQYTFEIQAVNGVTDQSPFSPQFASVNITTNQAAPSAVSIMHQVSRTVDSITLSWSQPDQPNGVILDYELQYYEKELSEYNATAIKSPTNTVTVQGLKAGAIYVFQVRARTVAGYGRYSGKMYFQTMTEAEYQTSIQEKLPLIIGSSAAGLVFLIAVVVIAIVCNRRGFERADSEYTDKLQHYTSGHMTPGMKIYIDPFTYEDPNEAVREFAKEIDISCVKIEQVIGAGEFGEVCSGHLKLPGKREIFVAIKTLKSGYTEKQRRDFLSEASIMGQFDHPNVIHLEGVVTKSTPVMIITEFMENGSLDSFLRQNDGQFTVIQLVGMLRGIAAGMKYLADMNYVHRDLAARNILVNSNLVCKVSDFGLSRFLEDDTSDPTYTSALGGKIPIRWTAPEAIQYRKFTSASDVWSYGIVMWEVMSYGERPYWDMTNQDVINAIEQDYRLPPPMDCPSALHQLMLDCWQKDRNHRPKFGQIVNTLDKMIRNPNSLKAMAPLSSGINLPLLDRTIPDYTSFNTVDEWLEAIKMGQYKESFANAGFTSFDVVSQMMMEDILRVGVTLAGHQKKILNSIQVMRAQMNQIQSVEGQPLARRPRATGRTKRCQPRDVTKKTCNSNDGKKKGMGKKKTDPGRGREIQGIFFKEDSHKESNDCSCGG
Particulars: at 1 µM; call rule not given here.

Test [3] concerns the target T2, Ephrin type-B receptor 2 (Homo sapiens). Particulars: at 10 µM.
In test [4] the target is T3, Ephrin type-B receptor 3 (Homo sapiens) (UniProt P54753).
T3 sequence (whole entry): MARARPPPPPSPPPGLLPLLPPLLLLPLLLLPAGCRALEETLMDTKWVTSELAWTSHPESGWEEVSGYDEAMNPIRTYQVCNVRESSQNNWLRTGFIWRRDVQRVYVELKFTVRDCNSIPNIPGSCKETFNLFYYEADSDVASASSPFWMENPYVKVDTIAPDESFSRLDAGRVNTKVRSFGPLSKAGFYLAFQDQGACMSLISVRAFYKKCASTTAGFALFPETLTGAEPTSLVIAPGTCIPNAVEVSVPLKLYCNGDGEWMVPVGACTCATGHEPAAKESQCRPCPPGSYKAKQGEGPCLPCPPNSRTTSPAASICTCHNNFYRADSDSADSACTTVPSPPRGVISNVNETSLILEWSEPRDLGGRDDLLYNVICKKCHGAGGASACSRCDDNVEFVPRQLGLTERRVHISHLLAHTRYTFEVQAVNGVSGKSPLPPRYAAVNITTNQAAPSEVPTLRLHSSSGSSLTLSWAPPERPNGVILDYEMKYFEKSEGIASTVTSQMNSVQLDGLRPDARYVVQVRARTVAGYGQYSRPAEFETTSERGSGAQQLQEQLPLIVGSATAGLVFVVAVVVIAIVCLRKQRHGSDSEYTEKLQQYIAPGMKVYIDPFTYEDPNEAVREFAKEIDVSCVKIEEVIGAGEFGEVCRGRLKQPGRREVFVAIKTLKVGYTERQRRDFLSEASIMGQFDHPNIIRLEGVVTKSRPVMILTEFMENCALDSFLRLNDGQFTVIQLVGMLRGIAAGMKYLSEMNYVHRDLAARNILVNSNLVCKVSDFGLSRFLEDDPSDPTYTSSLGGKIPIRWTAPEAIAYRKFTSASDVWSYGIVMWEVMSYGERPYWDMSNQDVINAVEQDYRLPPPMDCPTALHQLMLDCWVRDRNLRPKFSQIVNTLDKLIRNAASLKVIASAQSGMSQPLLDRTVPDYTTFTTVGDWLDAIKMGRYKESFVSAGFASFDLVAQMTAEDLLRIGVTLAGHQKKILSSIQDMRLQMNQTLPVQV
Particulars: at 1 µM.

In test [5] the target is T3, Ephrin type-B receptor 3 (Homo sapiens). Particulars: at 10 µM.
Test [6] deals with T4, Ephrin type-B receptor 4 (Homo sapiens) (UniProt P54760).
T4 sequence (whole entry): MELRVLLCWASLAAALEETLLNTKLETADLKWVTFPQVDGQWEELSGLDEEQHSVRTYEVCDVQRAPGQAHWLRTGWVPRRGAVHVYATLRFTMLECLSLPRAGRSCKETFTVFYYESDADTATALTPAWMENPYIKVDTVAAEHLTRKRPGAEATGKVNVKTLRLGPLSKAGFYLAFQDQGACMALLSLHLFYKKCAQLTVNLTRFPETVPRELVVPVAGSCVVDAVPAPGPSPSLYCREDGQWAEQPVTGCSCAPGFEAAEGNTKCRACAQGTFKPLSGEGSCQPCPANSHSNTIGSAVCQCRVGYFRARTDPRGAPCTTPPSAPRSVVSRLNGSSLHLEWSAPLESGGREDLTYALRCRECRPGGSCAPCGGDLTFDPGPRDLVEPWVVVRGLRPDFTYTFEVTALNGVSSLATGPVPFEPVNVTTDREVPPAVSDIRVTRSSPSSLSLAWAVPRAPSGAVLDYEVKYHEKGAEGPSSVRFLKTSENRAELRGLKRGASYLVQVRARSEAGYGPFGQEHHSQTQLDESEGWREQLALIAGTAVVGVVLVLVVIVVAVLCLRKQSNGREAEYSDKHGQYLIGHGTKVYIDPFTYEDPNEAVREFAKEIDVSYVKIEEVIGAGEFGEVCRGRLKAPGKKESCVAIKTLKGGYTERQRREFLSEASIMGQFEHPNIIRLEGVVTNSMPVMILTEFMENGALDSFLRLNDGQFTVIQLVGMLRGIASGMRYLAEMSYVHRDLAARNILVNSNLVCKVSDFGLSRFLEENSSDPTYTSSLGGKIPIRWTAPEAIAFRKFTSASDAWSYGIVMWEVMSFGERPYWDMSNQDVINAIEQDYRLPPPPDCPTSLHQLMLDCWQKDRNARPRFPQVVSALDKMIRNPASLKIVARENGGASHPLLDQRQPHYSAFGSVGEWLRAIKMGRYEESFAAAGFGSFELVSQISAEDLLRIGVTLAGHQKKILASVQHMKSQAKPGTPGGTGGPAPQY
The note with it: at 1 µM.

In test [7] the target is T4, Ephrin type-B receptor 4 (Homo sapiens). The note with it: at 10 µM.
For test [8], the target named is Receptor tyrosine-protein kinase erbB-4 (Homo sapiens) (UniProt Q15303). Particulars: at 1 µM.
Sequence of Receptor tyrosine-protein kinase erbB-4 (Homo sapiens) (Q15303 whole entry): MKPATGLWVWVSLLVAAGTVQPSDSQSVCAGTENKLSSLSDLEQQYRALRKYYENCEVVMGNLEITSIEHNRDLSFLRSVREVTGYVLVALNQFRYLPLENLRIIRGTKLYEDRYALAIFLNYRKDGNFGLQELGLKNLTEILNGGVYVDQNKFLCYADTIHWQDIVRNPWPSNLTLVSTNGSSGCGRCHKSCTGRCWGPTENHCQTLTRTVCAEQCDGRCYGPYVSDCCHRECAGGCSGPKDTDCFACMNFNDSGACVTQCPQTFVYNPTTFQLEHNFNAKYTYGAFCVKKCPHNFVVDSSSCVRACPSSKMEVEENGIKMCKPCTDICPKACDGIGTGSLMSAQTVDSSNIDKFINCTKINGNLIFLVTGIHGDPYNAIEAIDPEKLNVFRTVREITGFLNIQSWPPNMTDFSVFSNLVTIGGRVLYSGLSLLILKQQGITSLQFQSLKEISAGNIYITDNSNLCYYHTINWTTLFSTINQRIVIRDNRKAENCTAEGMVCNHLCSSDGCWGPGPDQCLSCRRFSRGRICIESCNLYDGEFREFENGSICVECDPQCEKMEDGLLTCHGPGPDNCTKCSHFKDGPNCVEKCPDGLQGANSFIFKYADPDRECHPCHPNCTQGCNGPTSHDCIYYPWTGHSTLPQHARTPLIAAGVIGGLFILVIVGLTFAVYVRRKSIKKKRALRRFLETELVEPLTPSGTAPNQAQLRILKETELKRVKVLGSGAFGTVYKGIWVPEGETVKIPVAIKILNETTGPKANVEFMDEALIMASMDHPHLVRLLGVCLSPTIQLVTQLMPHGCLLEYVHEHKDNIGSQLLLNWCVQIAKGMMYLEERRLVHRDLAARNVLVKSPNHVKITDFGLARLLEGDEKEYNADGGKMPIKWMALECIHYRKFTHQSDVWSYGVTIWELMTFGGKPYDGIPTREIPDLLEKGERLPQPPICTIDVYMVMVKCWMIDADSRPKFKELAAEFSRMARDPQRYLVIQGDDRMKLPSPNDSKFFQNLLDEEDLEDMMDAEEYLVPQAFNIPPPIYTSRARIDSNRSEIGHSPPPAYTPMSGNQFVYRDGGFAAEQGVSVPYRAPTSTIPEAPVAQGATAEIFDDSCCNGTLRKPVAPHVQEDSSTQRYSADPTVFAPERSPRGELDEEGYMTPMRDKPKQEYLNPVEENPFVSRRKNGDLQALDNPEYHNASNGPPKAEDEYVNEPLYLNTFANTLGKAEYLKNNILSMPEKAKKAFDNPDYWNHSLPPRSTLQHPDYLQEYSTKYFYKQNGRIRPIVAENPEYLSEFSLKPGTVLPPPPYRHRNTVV
Test [9] has the same target. The note with it: at 10 µM.
For test [10], the target named is Focal adhesion kinase 1 (Homo sapiens) (UniProt Q05397). Particulars: at 1 µM.
Sequence of Focal adhesion kinase 1 (Homo sapiens) (Q05397 2-1052 limits assumed): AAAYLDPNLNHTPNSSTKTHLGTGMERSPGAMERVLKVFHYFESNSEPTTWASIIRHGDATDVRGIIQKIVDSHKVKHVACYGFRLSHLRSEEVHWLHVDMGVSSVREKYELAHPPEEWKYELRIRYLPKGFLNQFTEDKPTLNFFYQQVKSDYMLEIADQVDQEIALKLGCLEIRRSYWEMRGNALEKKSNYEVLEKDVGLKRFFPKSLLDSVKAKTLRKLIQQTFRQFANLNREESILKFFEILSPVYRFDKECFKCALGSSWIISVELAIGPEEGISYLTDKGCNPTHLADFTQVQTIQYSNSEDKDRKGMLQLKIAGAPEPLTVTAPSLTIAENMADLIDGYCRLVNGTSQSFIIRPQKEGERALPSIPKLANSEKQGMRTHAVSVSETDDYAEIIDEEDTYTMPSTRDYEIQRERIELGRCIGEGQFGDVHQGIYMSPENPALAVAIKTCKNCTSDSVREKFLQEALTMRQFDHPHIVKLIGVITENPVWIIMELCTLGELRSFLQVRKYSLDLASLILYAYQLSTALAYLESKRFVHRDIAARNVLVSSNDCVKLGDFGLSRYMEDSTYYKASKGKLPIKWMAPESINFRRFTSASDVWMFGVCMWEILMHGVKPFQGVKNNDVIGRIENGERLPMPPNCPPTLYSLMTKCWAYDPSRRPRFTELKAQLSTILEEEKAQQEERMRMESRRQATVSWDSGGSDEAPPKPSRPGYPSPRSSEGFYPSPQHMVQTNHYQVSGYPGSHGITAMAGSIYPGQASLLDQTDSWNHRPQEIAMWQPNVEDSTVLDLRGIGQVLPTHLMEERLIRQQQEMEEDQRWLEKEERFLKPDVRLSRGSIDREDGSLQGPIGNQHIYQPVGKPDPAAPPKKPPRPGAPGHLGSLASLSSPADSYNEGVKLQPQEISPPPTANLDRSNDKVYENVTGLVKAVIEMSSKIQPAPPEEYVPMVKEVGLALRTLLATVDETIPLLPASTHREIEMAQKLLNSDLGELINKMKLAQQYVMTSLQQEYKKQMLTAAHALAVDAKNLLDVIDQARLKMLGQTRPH

The residual activity is the signal under treatment as a percentage of the control signal. As for `COc1ccc(S(=O)(=O)N(CCO)c2ccccc2CN(C)C/C=C/c2ccc(Cl)cc2)cc1`, the residual activity in test [1] is 90%; in [2], 115%; in test [3], 120%; in [4], 112% (inactive); in [5], 107%; in [6] it was 86%. In addition, the residual activity in test [7] turned out to be 79%; in test [8], 110%; in test [9], 77%; in test [10], 93%.
